# In PubChem BioAssay (NCI):
# About 79,000 compounds went through this panel and 15% of them were active in at least one assay; those are over-represented in the sample as a whole. Active and inactive are the calls of the source. Rule as the data show it: active = growth inhibition above about 70%; inactive = the rest.
# What was measured:
# [1] = NCI Yeast Anticancer Drug Screen. Data for the wt1 strain (AID 149);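 also: 0% = growth of vehicle-treated wt1 cultures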; settings: S. cerevisiae wt1 strain (SPY 50644) growth inhibition, stronger effect = higher value
# Summary of the method: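 The wt1 strain was treated with compounds, and growth was compared with vehicle-treated cultures to give inhibition.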
# [2] = NCI Yeast Anticancer Drug Screen. Data for the rad50EPP+ strain (AID 151);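 also: 0% = growth of vehicle-treated control cultures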; settings: S. cerevisiae rad50 mutant strain, stronger effect = higher value
# Summary of the method: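 One strain with a rad50 alteration (rad50EPP+) was compound-treated, its growth then compared to that of vehicle controls.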
# [3] = NCI Yeast Anticancer Drug Screen. Data for the mgt1 strain (AID 153); settings: S. cerevisiae mgt1 mutant growth inhibition, stronger effect = higher value
# Summary of the method: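 After exposure of the mgt1 yeast mutant to compound, growth was measured and reported as inhibition compared with vehicle controls.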
# [4] = NCI Yeast Anticancer Drug Screen. Data for the rad50 strain (AID 155);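 also: 0% = growth of vehicle-only cultures of the same strain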; settings: S. cerevisiae rad50 strain growth inhibition, stronger effect = higher value
# Summary of the method: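 Cells are treated with compound, grown, and their growth is then scored against vehicle-only cultures of the same repair-deficient yeast strain.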
# [5] = NCI Yeast Anticancer Drug Screen. Data for the mec2-1 strain (AID 157); settings: S. cerevisiae mec2-1 strain, stronger effect = higher value
# Summary of the method: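 Test agents were screened against the mec2-1 yeast strain, with defined DNA repair or cell cycle alteration. Growth was scored as inhibition against vehicle-only controls.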
# [6] = NCI Yeast Anticancer Drug Screen. Data for the rad14 strain (AID 159);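 also: 0% = growth of vehicle-treated control cultures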; settings: S. cerevisiae rad14 strain growth inhibition, stronger effect = higher value
# Summary of the method: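 Readout: yeast growth inhibition, referenced to vehicle-only cultures. Strain bears a defined alteration in DNA damage repair.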
# [7] = NCI Yeast Anticancer Drug Screen. Data for the sgs1 mgt1 strain (AID 161);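 also: 0% = growth of cultures given vehicle only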; settings: S. cerevisiae sgs1 mgt1 strain, stronger effect = higher value
# Summary of the method: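 Test agents were incubated with a DNA-repair-mutant yeast strain. Growth was then read and compared against vehicle-treated controls.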
# [8] = NCI Yeast Anticancer Drug Screen. Data for the CLN2oe strain (AID 163);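 also: 0% = growth of vehicle-only control cultures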; settings: S. cerevisiae CLN2oe strain, stronger effect = higher value
# Summary of the method: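 Here, growth inhibition in a cell-cycle-altered yeast strain after compound exposure was quantified against vehicle control growth.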
# [9] = NCI Yeast Anticancer Drug Screen. Data for the cln2 rad14 strain (AID 165);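 also: 0% = growth equal to vehicle treated cultures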; settings: S. cerevisiae cln2 rad14 strain, stronger effect = higher value
# Summary of the method: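 Growth of compound-exposed yeast (cln2 rad14 genotype) measured and expressed as inhibition relative to vehicle.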
# [10] = NCI Yeast Anticancer Drug Screen. Data for the bub3 strain (AID 167); settings: S. cerevisiae bub3 mutant strain, stronger effect = higher value
# Summary of the method: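 Part of a panel of yeast mutants defective in DNA damage repair or cell cycle regulation. Each strain is grown with compound, and inhibition is calculated relative to solvent-treated cultures.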
# [11] = NCI Yeast Anticancer Drug Screen. Data for the wt2 strain (AID 169);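 also: 0% = growth of vehicle-treated yeast cultures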; settings: S. cerevisiae wt2 strain growth inhibition, stronger effect = higher value
# Summary of the method: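 Genetically defined yeast strains from a DNA-repair/cell-cycle panel were used. Compound-exposed yeast growth was measured, and the inhibition was calculated relative to vehicle treatment.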
# [12] = NCI Yeast Anticancer Drug Screen. Data for the mlh1 strain (AID 171);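 also: 0% = growth of vehicle-treated control cultures of the same strain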; settings: S. cerevisiae mlh1 strain growth inhibition, stronger effect = higher value
# Summary of the method: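 Here the genetically defined yeast mutant is grown with each compound, and the extent to which its growth falls below that of vehicle-exposed cells is reported.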
# [13] = NCI Yeast Anticancer Drug Screen. Data for the mlh1 rad18 strain (AID 175); settings: S. cerevisiae mlh1 rad18 strain growth inhibition, stronger effect = higher value
# Summary of the method: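 In this whole-cell yeast screen, a strain with altered DNA damage repair is challenged with compound, and its growth is measured against matched vehicle-treated controls.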
# [14] = NCI Yeast Anticancer Drug Screen. Data for the rad18 strain (AID 177); settings: S. cerevisiae rad18 mutant growth inhibition, stronger effect = higher value
# Summary of the method: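 Screen uses a yeast strain with a defined lesion in DNA damage repair; compound effect is read as loss of growth compared to untreated vehicle cultures.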
# [15] = NCI Yeast Anticancer Drug Screen. Data for the rad52 strain (AID 147);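 also: 0% = growth of vehicle-treated control cultures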; settings: S. cerevisiae rad52 mutant growth inhibition, stronger effect = higher value
# Summary of the method: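 Measured: yeast growth inhibition. System: strain with a defined DNA damage repair alteration. Reference: vehicle-treated control cultures.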
# [16] = NCI Yeast Anticancer Drug Screen. Data for the sgs1 strain (AID 173);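 also: 0% = growth of vehicle-only control cultures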; settings: S. cerevisiae sgs1 mutant, stronger effect = higher value
# Summary of the method: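 Relative growth inhibition, referenced to vehicle, was determined in a yeast strain with a defined alteration affecting DNA damage repair or cell cycle control after compound exposure.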
# [17] = at 5.0 µM (retest, dose inferred, filed as 0.5)
# [18] = at 50.0 µM (retest, dose inferred, filed as 5.0)
smiles,measurement,setting,value
C=C[C@H]1CN2CC[C@H]1C[C@@H]2[C@@H](O)c1ccnc2ccccc12,growth inhibition,[1]; at 1.2 µM,-1% (inactive)
same,growth inhibition,[1]; at 3.7 µM,-2% (inactive)
same,growth inhibition,[1]; at 11.0 µM,-4% (inactive)
same,growth inhibition,[1]; at 33.0 µM,-2% (inactive)
same,growth inhibition,[1]; at 100.0 µM,-2% (inactive)
same,growth inhibition,[2]; at 1.2 µM,-1% (inactive)
same,growth inhibition,[2]; at 3.7 µM,0% (inactive)
same,growth inhibition,[2]; at 11.0 µM,-2% (inactive)
same,growth inhibition,[2]; at 33.0 µM,-3% (inactive)
same,growth inhibition,[2]; at 100.0 µM,-3% (inactive)
same,growth inhibition,[3]; at 1.2 µM,2% (inactive)
same,growth inhibition,[3]; at 3.7 µM,1% (inactive)
same,growth inhibition,[3]; at 11.0 µM,3% (inactive)
same,growth inhibition,[3]; at 33.0 µM,0% (inactive)
same,growth inhibition,[3]; at 100.0 µM,4% (inactive)
same,growth inhibition,[4]; at 1.2 µM,2% (inactive)
same,growth inhibition,[4]; at 3.7 µM,10% (inactive)
same,growth inhibition,[4]; [17],2% (inactive)
same,growth inhibition,[4]; at 11.0 µM,3% (inactive)
same,growth inhibition,[4]; at 33.0 µM,2% (inactive)
same,growth inhibition,[4]; [18],13% (inactive)
same,growth inhibition,[4]; at 50.0 µM,-1.45% (inactive)
same,growth inhibition,[4]; at 100.0 µM,-2% (inactive)
same,growth inhibition,[5]; at 1.2 µM,-1% (inactive)
same,growth inhibition,[5]; at 3.7 µM,3% (inactive)
same,growth inhibition,[5]; [17],8% (inactive)
same,growth inhibition,[5]; at 11.0 µM,4% (inactive)
same,growth inhibition,[5]; at 33.0 µM,2% (inactive)
same,growth inhibition,[5]; [18],7% (inactive)
same,growth inhibition,[5]; at 50.0 µM,-40.6% (inactive)
same,growth inhibition,[5]; at 100.0 µM,-5% (inactive)
same,growth inhibition,[6]; at 1.2 µM,-3% (inactive)
same,growth inhibition,[6]; at 3.7 µM,-9% (inactive)
same,growth inhibition,[6]; at 11.0 µM,-2% (inactive)
same,growth inhibition,[6]; at 33.0 µM,0% (inactive)
same,growth inhibition,[6]; at 100.0 µM,1% (inactive)
same,growth inhibition,[7]; [17],-10% (inactive)
same,growth inhibition,[7]; [18],-1% (inactive)
same,growth inhibition,[7]; at 50.0 µM,-11.9% (inactive)
same,growth inhibition,[8]; at 1.2 µM,1% (inactive)
same,growth inhibition,[8]; at 3.7 µM,2% (inactive)
same,growth inhibition,[8]; at 11.0 µM,3% (inactive)
same,growth inhibition,[8]; at 33.0 µM,5% (inactive)
same,growth inhibition,[8]; at 100.0 µM,2% (inactive)
same,growth inhibition,[9]; [17],44% (inactive)
same,growth inhibition,[9]; [18],14% (inactive)
same,growth inhibition,[9]; at 50.0 µM,8.55% (inactive)
same,growth inhibition,[10]; at 1.2 µM,3% (inactive)
same,growth inhibition,[10]; at 3.7 µM,-6% (inactive)
same,growth inhibition,[10]; [17],-8% (inactive)
same,growth inhibition,[10]; at 11.0 µM,1% (inactive)
same,growth inhibition,[10]; at 33.0 µM,1% (inactive)
same,growth inhibition,[10]; [18],-1% (inactive)
same,growth inhibition,[10]; at 50.0 µM,-7.5% (inactive)
same,growth inhibition,[10]; at 100.0 µM,1% (inactive)
same,growth inhibition,[11]; at 1.2 µM,0% (inactive)
same,growth inhibition,[11]; at 3.7 µM,1% (inactive)
same,growth inhibition,[11]; at 11.0 µM,0% (inactive)
same,growth inhibition,[11]; at 33.0 µM,-2% (inactive)
same,growth inhibition,[11]; at 100.0 µM,1% (inactive)
same,growth inhibition,[12]; at 1.2 µM,-2% (inactive)
same,growth inhibition,[12]; at 3.7 µM,1% (inactive)
same,growth inhibition,[12]; at 11.0 µM,-6% (inactive)
same,growth inhibition,[12]; at 33.0 µM,-7% (inactive)
same,growth inhibition,[12]; at 100.0 µM,9% (inactive)
same,growth inhibition,[13]; [17],2% (inactive)
same,growth inhibition,[13]; [18],8% (inactive)
same,growth inhibition,[13]; at 50.0 µM,7.65% (inactive)
same,growth inhibition,[14]; at 1.2 µM,-2% (inactive)
same,growth inhibition,[14]; at 3.7 µM,-2% (inactive)
same,growth inhibition,[14]; at 11.0 µM,-9% (inactive)
same,growth inhibition,[14]; at 33.0 µM,-17% (inactive)
same,growth inhibition,[14]; at 100.0 µM,-28% (inactive)
COc1ccc(/C=C(/C)[N+](=O)[O-])cc1,growth inhibition,[15]; at 1.2 µM,8% (inactive)
same,growth inhibition,[15]; at 3.7 µM,36% (inactive)
same,growth inhibition,[15]; at 11.0 µM,81% (active)
same,growth inhibition,[15]; at 33.0 µM,95% (active)
same,growth inhibition,[15]; at 100.0 µM,99% (active)
same,growth inhibition,[2]; at 1.2 µM,57% (inactive)
same,growth inhibition,[2]; at 3.7 µM,83% (active)
same,growth inhibition,[2]; at 11.0 µM,94% (active)
same,growth inhibition,[2]; at 33.0 µM,97% (active)
same,growth inhibition,[2]; at 100.0 µM,99% (active)
same,growth inhibition,[3]; at 1.2 µM,-22% (inactive)
same,growth inhibition,[3]; at 3.7 µM,-17% (inactive)
same,growth inhibition,[3]; at 11.0 µM,0% (inactive)
same,growth inhibition,[3]; at 33.0 µM,80% (active)
same,growth inhibition,[3]; at 100.0 µM,99% (active)
same,growth inhibition,[4]; at 1.2 µM,-10% (inactive)
same,growth inhibition,[4]; at 3.7 µM,23% (inactive)
same,growth inhibition,[4]; [17],49% (inactive)
same,growth inhibition,[4]; at 11.0 µM,79% (active)
same,growth inhibition,[4]; at 33.0 µM,94% (active)
same,growth inhibition,[4]; [18],94% (active)
same,growth inhibition,[4]; at 50.0 µM,80.3% (active)
same,growth inhibition,[4]; at 100.0 µM,99% (active)
same,growth inhibition,[5]; at 1.2 µM,-44% (inactive)
same,growth inhibition,[5]; at 3.7 µM,-51% (inactive)
same,growth inhibition,[5]; [17],16% (inactive)
same,growth inhibition,[5]; at 11.0 µM,-34% (inactive)
same,growth inhibition,[5]; at 33.0 µM,78% (active)
same,growth inhibition,[5]; [18],98% (active)
same,growth inhibition,[5]; at 50.0 µM,90.3% (active)
same,growth inhibition,[5]; at 100.0 µM,99% (active)
same,growth inhibition,[6]; at 1.2 µM,-20% (inactive)
same,growth inhibition,[6]; at 3.7 µM,-25% (inactive)
same,growth inhibition,[6]; at 11.0 µM,-24% (inactive)
same,growth inhibition,[6]; at 33.0 µM,69% (inactive)
same,growth inhibition,[6]; at 100.0 µM,99% (active)
same,growth inhibition,[7]; [17],28% (inactive)
same,growth inhibition,[7]; [18],85% (active)
same,growth inhibition,[7]; at 50.0 µM,87.8% (active)
same,growth inhibition,[8]; at 1.2 µM,-3% (inactive)
same,growth inhibition,[8]; at 3.7 µM,-10% (inactive)
same,growth inhibition,[8]; at 11.0 µM,-9% (inactive)
same,growth inhibition,[8]; at 33.0 µM,71% (active)
same,growth inhibition,[8]; at 100.0 µM,99% (active)
same,growth inhibition,[9]; [17],37% (inactive)
same,growth inhibition,[9]; [18],94% (active)
same,growth inhibition,[9]; at 50.0 µM,60% (inactive)
same,growth inhibition,[10]; at 1.2 µM,-27% (inactive)
same,growth inhibition,[10]; at 3.7 µM,-28% (inactive)
same,growth inhibition,[10]; [17],28% (inactive)
same,growth inhibition,[10]; at 11.0 µM,-6% (inactive)
same,growth inhibition,[10]; at 33.0 µM,93% (active)
same,growth inhibition,[10]; [18],99% (active)
same,growth inhibition,[10]; at 50.0 µM,90.8% (active)
same,growth inhibition,[10]; at 100.0 µM,98% (active)
same,growth inhibition,[11]; at 1.2 µM,-5% (inactive)
same,growth inhibition,[11]; at 3.7 µM,-4% (inactive)
same,growth inhibition,[11]; at 11.0 µM,-1% (inactive)
same,growth inhibition,[11]; at 33.0 µM,59% (inactive)
same,growth inhibition,[11]; at 100.0 µM,99% (active)
same,growth inhibition,[12]; at 1.2 µM,-12% (inactive)
same,growth inhibition,[12]; at 3.7 µM,-16% (inactive)
same,growth inhibition,[12]; at 11.0 µM,-2% (inactive)
same,growth inhibition,[12]; at 33.0 µM,97% (active)
same,growth inhibition,[12]; at 100.0 µM,99% (active)
same,growth inhibition,[16]; at 1.2 µM,20% (inactive)
same,growth inhibition,[16]; at 3.7 µM,41% (inactive)
same,growth inhibition,[16]; at 11.0 µM,42% (inactive)
same,growth inhibition,[16]; at 33.0 µM,86% (active)
same,growth inhibition,[16]; at 100.0 µM,98% (active)
same,growth inhibition,[13]; [17],22% (inactive)
same,growth inhibition,[13]; [18],99% (active)
same,growth inhibition,[13]; at 50.0 µM,81.5% (active)
same,growth inhibition,[14]; at 1.2 µM,-14% (inactive)
same,growth inhibition,[14]; at 3.7 µM,-8% (inactive)
same,growth inhibition,[14]; at 11.0 µM,-17% (inactive)
same,growth inhibition,[14]; at 33.0 µM,42% (inactive)
same,growth inhibition,[14]; at 100.0 µM,99% (active)
